# Experimental data: publication PMC5540273 (PLoS ONE, 2017)
# How the values were obtained:
# Conditions in all cases: concentration: 1 μM, replicates: in singlicate; n = 1
# [1] = test system: T1, PKAC-beta
# T1 construct: gene PRKACB
# [2] = test system: PKMYT1
# [3] = test system: PKN1
# [4] = test system: PKN2
# [5] = test system: PLK1
# [6] = test system: PLK2
# [7] = test system: PLK3
# [8] = test system: PLK4
# [9] = test system: PRKCD
# [10] = test system: PRKCE
# [11] = test system: PRKCH
# [12] = test system: PRKCI
# [13] = test system: PRKCQ
# [14] = test system: PRKD1
# [15] = test system: PRKD2
# [16] = test system: PRKD3
# [17] = test system: PRKG1
# [18] = test system: PRKG2
# [19] = test system: T2, PRKR
# T2 construct: gene EIF2AK2
# [20] = test system: PRKX
# 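Also: KINOMEscan kinase panel screen.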
SMILES,%Inh [1],%Inh [2],%Inh [3],%Inh [4],%Inh [5],%Inh [6],%Inh [7],%Inh [8],%Inh [9],%Inh [10],%Inh [11],%Inh [12],%Inh [13],%Inh [14],%Inh [15],%Inh [16],%Inh [17],%Inh [18],%Inh [19],%Inh [20]
COC(=O)c1cccc(NC(=O)NC2CCN(c3ccnc(Nc4ccc(F)cc4)n3)C2)c1 (stereo not shown) [GSK1379725],0%,0%,0%,0%,0%,0%,0%,0%,0%,4%,3%,15%,0%,1%,1%,0%,0%,0%,0%,0%
COC(=O)C(Cc1ccccc1)NC(=O)NC1CCN(c2ccnc(Nc3ccc(F)cc3)n2)C1 (stereo not shown) [GSK1379714],0%,0%,41%,0%,6%,0%,0%,12%,1%,20%,10%,22%,0%,0%,0%,100%,0%,8%,6%,0%
CC(=O)c1c(C)c2cnc(Nc3ccn(C)n3)nc2n(C2CCCC2)c1=O,0%,0%,0%,0%,0%,8%,0%,15%,0%,0%,0%,0%,0%,0%,0%,0%,0%,0%,0%,0%
Fc1ccc(-c2nc[nH]c2-c2ccncc2)cc1 [SB-217360],0%,9%,0%,0%,9%,21%,36%,4%,8%,0%,0%,0%,0%,0%,0%,0%,18%,0%,0%,0%
NS(=O)(=O)c1cccc(N/C=C2\C(=O)Nc3ccc(S(=O)(=O)Cc4c(Cl)cccc4Cl)cc32)c1 [GSK398099],0%,5%,38%,0%,1%,0%,0%,18%,0%,11%,0%,6%,0%,0%,0%,17%,0%,100%,0%,12%
